Only some compounds are listed: those with a hit (about 3.3% of all), similar ones and a draw of the others.
esBAF inh = blocks esBAF chromatin remodeling in mouse ES cells. Bmi1-luciferase knock-in reporter, 24 h; 100% = twice the neutral-well signal. reporter increase, % at 12.5 µM. 350,000 compounds, 2% hits. AID 602393; in the data active = activation above about 40%;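 also: 0% = median of the plate's neutral control wells and 100% = double that signal; a rise in the Bmi1 reporter signal indicates esBAF inhibition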
SMARCA2 activ = activators of SMARCA2 function; 370,000 compounds, 1% hits; MG213 cells, MMTV-luciferase reporter, dexamethasone, overnight; AID 652017; activation, % at 9.1 µM; in the data active = activation above about 7.8%;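 also: 0% = vehicle wells and 100% = reference activator wells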
Gli-Sufu antag = Gli-Sufu pathway antagonism; inhibition, % at 5 µM; 340,000 compounds, 0.74% hits; Sufu-KO-LIGHT fibroblasts, Gli luciferase reporter luminescence;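 active = inhibition above about 55%, limit read from the data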;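 also: 0% = DMSO-treated cells and 100% = wells with medium but no cells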
697 NFkB inh = lowers PMA/ionomycin-induced NF-kB signal in 697 B cells; 330,000 compounds, 0.33% hits; inhibition, % at 4 µM; AID 435022; 697 B-cell NF-kB luciferase reporter, 16 h; in the data active = inhibition above about 35%
Jurkat NFkB inh = lowers PMA/ionomycin-induced NF-kB signal in Jurkat cells. PMA/ionomycin-induced NF-kB luciferase reporter, luminescence. inhibition, % at 4 µM. 330,000 compounds, 0.53% hits. AID 435003; in the data active = inhibition above about 50%
697 NFkB conf = inhibitors of the PMA/ionomycin-induced NF-kB reporter in 697 B cells, retest | shares compounds with 697 NFkB inh | 697 B-cell NF-kB luciferase, 16 h | inhibition, % at 4 µM | 2,000 compounds, 35% hits; in the data active = inhibition mostly above about 28%, no sharp cut-off; inactive = mostly below about 22%
Gli-Sufu confirm = confirmation of Gli-SUFU pathway antagonists. shares compounds with Gli-Sufu antag. Sufu-KO-LIGHT cells, Gli luciferase reporter, luminescence. inhibition, % at 5 µM. 2,500 compounds, 40% hits. AID 602428;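 active = mean inhibition at 5 µM reaching about 45%, limit read from the data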;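 also: plate controls were DMSO-treated cells for no effect and wells lacking cells for full effect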
SufuKO cytotox = cytotoxicity counter-screen for Gli-SUFU antagonists | shares compounds with Gli-Sufu antag | Sufu-KO-LIGHT cells cytotoxicity, ATP luminescence | cytotoxicity, % at 5 µM | 2,500 compounds, 32% hits | AID 651994;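 active = mean cytotoxicity at 5 µM above about 25%, limit read from the data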;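 also: cells exposed to compound overnight for roughly 16 to 18 hours; plate controls were DMSO wells with cells for no effect and medium without cells for full effect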
Wnt3a cs = counter-screen for Gli-SUFU antagonists: Wnt3a reporter inhibition | shares compounds with Gli-Sufu antag | Wnt-LIGHT cells, Wnt3a-driven luciferase reporter, luminescence | inhibition, % at 6.25 µM | 2,500 compounds, 20% hits;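 active = mean inhibition above about 25%, limit read from the data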
SMARCA2 conf = SMARCA2 activation, confirmation screen; 3,500 compounds, 30% hits; MG213 cells, MMTV-luciferase with dexamethasone, luminescence, overnight; MG213 cells expressing E1A, Rb sequestered; DMSO wells 0%, reference activator 100%; shares compounds with SMARCA2 activ; activation, % at 9.1 µM; AID 652260;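 active = activation above its plate's cutoff, the mean activation of tested wells plus 3 SD, cut at about 7.9% in these data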
GAL4-VP16 Luc = activates GAL4-VP16 luciferase, flagging SMARCA2 activator hits | shares compounds with SMARCA2 activ | HEK293 GAL4-VP16 pG5luc reporter, luciferase luminescence; scaled: DMSO wells 0%, SAHA wells 100% | activation, % at 9.1 µM | 3,500 compounds, 41% hits | AID 686939;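 active = activation above the solvent-only control well mean plus 3 SD, averaged across control plates, cut at about 5.2% in these data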
* marks the source's active call; other numbers are inactive results; i = inactive; / = no result shown.

SMILES	esBAF inh	SMARCA2 activ	Gli-Sufu antag	697 NFkB inh	Jurkat NFkB inh	697 NFkB conf	Gli-Sufu confirm	SufuKO cytotox	Wnt3a cs	others
Cc1ccccc1CNCc1ccc2c(c1)OCO2	-1	0	51	9	0	/	27	4	1
CCCCNc1nc(N)nc(-c2cc(Cl)ccc2O)n1	/	17*	-95	-290	-135	-233	/	/	/	SMARCA2 conf=14*;GAL4-VP16 Luc=13*
Cc1ccc(Nc2nc(N3CCOCC3)nc(N3CCOCC3)n2)cc1C	4	-4	57*	55*	32	47*	50*	41*	-51
CCCNC(=O)[C@@H]1[C@@H](CO)[C@@H]2Cn3c(ccc(-c4cccc(OC)c4)c3=O)[C@H]1N2CCC	-2	/	/	/	/	/	/	/	/
CCOc1ccc(-c2c[n+]3c(n2-c2ccccc2)CCCCC3)cc1	/	-8	88*	60*	47	54*	88*	39*	21
O=C(Oc1ccc(Cl)cc1)N1CCOCC1	16	0	-5	-17	-23	/	/	/	/
Cc1ccc(N=Nc2ccc3ccccc3c2O)cc1	-77	-3	11	-268	-82	-286	/	/	/
c1csc(-c2nc(-c3ccc(-c4ccon4)s3)no2)c1	/	8.9*	-81	-268	-141	-277	/	/	/	SMARCA2 conf=6;GAL4-VP16 Luc=9.7*
C=CCOc1ccc(NC(=O)C(=O)NCCCn2ccnc2)cc1	2	-1	10	46*	7	34*	/	/	/
COCC(=O)Nc1ccc2c(c1)C(=O)N(C)C[C@@H](OC)[C@H](C)CN(C(=O)C1CCCC1)[C@H](C)CO2	1	/	/	/	/	/	/	/	/
O=C(COc1ccc(Cc2ccccc2)cc1)c1ccc(F)cc1	31	-4	-30	2	-16	/	/	/	/
O=C(COc1ccccc1)Nc1nnc(S(=O)(=O)N2CCCCC2)s1	-7	-4	52	4	13	/	12	21	-16
Cc1nn(C)c(C)c1CN(C)S(=O)(=O)c1ccc2ccccc2c1	/	-6	75*	82*	47	72*	78*	28*	37*
COc1ccccc1C(=O)NC(=S)Nc1ccc(NC(=O)c2ccco2)cc1	27	-3	-31	-16	2	/	/	/	/
C[C@H](CO)N1C[C@H](C)[C@@H](CN(C)C(=O)Nc2ccc3c(c2)OCO3)Oc2c(NC(=O)Nc3ccc(C(F)(F)F)cc3)cccc2C1=O	12	-2	4	46*	-3	16	/	/	/
C[C@H](CO)N1C[C@H](C)[C@@H](CN(C)C(=O)C2CC2)Oc2cc(-c3ccccc3)ccc2S1(=O)=O	1	/	/	/	/	/	/	/	/
Oc1cc(O)cc(-c2cc3ccc(O)cc3o2)c1	-27	-1	6	38*	-74	35*	/	/	/
Cc1nn(C(C)(C)C)c(C)c1/C=N/OC(=O)Nc1ccc(Cl)c(Cl)c1	/	-11	88*	52*	11	69*	89*	-8	103*
COc1ccc(OC)c(NC(=O)c2nc(S(=O)(=O)Cc3ccccc3)ncc2Cl)c1	-72	6	34	-441	49	-203	/	/	/
C[C@H](CO)N1C[C@H](C)[C@H](CN(C)Cc2ccc(C(=O)O)cc2)Oc2c(NS(C)(=O)=O)cccc2C1=O	0	/	/	/	/	/	/	/	/
O=C(Nc1cc(Sc2ccccn2)cc([N+](=O)[O-])c1)c1ccc(Cl)cc1	/	-1	53	-42	21	/	20	10	-58
CO[C@H]1CN(C)C(=O)c2cc(NC(=O)NC3CCCCC3)ccc2OC[C@@H](C)N(C(C)=O)C[C@@H]1C	-1	/	/	/	/	/	/	/	/
COc1cc(OC)c2c(-c3cccc(-c4ccc(OC)c(F)c4)c3)cc(=O)oc2c1	0	2	60*	-347	/	-258	59*	60*	-7
COc1ccc(NC(=O)c2nnn(Cc3cccc(F)c3)c2N)c(OC)c1	4	0	7	35*	16	39*	/	/	/
COc1ccc(C2=Nn3c(nnc3-c3ccccc3F)SC2)cc1OC1CCCC1	11	17*	-28	i	22	i	/	/	/	SMARCA2 conf=30*;GAL4-VP16 Luc=20*
SMILES	esBAF inh	SMARCA2 activ	Gli-Sufu antag	697 NFkB inh	Jurkat NFkB inh	697 NFkB conf	Gli-Sufu confirm	SufuKO cytotox	Wnt3a cs	others
O=C(NCC1CCCCC1)[C@@H]1[C@@H](CO)[C@@H]2Cn3c(ccc(C4=CCCCC4)c3=O)[C@H]1N2	6	/	/	/	/	/	/	/	/
O=S(=O)(c1ccc2c(c1)C(=NO)c1cc(S(=O)(=O)N3CCCCC3)ccc1-2)N1CCCCC1	-88	8	95*	104*	25	-33	93*	71*	104*
COc1ccc(C(=O)N=c2sc3c(C)ccc(OC)c3n2C)cc1	7	9.2*	-107	-299	-30	-337	/	/	/	SMARCA2 conf=7;GAL4-VP16 Luc=9.8*
O=C(Nc1nc2c(F)cc(F)cc2s1)c1ccccn1	-73	11*	-66	i	-32	-318	/	/	/	SMARCA2 conf=-14;GAL4-VP16 Luc=20*
N=c1c2c(n(Cc3ccc(Cl)c(Cl)c3)c3c1CCC3)CCCC2	/	-4	83*	44*	11	29*	89*	19	36*
CC(=O)N1[C@H](C(=O)N(C)C)[C@@H](CO)[C@@H]2Cn3c(ccc(-c4ccc(F)cc4)c3=O)[C@@H]21	-4	/	/	/	/	/	/	/	/
Cc1noc(C)c1NC(=O)Nc1ccc2c(c1)C(=O)N([C@H](C)CO)C[C@H](C)[C@@H](CN(C)C(=O)Nc1cccc3ccccc13)OCCCC[C@H](C)O2	1	/	/	/	/	/	/	/	/
COC(=O)c1cc(Cl)c(NC(=O)C(C)C)cc1OC	/	1	-1	-9	0	/	/	/	/
CC(C)(C)c1ccc(-c2nnc(SCC(=O)NC3CC3)o2)cc1	40	9.0*	-26	57*	-78	39*	/	/	/	SMARCA2 conf=0;GAL4-VP16 Luc=5.5*
COc1ccc(S(=O)(=O)NC2CC(C)(C)NC(C)(C)C2)cc1C(C)C	-14	-1	51	2	-1	/	17	11	-18
CC1CCN(CCCNC(=O)COc2cc(=O)n(C)c3ccccc23)CC1	-2	1	7	36*	4	23*	/	/	/
Cc1ccc(C(C)C)c(OCc2ccc(C(=O)N/N=C/c3ccc(O)c(O)c3)cc2)c1	/	-10	67*	-276	31	-38	49*	29*	93*
O=C(O)c1ccccc1N/N=C\c1ccnc2ccccc12	/	8.0*	2	-262	-61	-97	/	/	/	SMARCA2 conf=3;GAL4-VP16 Luc=3
CC1=Nn2c(nnc2-c2n[nH]c3c2CCC3)SC1	-6	-2	-4	23	-15	/	/	/	/

Screens as filed in PubChem BioAssay.
